# Bioassay records as filed in PubChem.
# HCV inh: qHTS Assay for Inhibitors of Hepatitis C Virus (HCV); AID 651820, 2012; Potency, µM (series often up to 41.8 µM), most hits filed as inhibitors; Huh7.5.1 HCVcc-Cre infection, luciferase reporter, 44 h; 340,000 compounds, 3.4% hits
#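 HCVcc-Cre virus at an moi near 0.5 was added right after compound to cells cultured 4 h from seeding (1,000 cells/well). Luciferase activity was determined 44 h later, 15 min after substrate addition at RT.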
# Shiga inhibitor: A qHTS for Small Molecule Inhibitors of Shiga Toxin; inhibition, % at 38.7 µM; Vero cells, Shiga toxin protein synthesis inhibition reporter; 290,000 compounds, 9.2% hits; AID 2315, 2010; in the data active means inhibition mostly above about 28%, no sharp cut-off; inactive means mostly below about 43%
# Pf growth 48h: Primary qHTS for delayed death inhibitors of the malarial parasite plastid, 48 hour incubation | P. falciparum luciferase growth in erythrocytes, 48 h | Potency, µM (doses to about 28.7 µM), actives largely listed as inhibitors | 310,000 compounds, 5.9% hits
#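 Growth was read as firefly luciferase luminescence after a 48 h, 37 C, 5% CO2 exposure of compounds to reporter-bearing P. falciparum cultures (0.1% parasitemia, 2% hematocrit final) in Albumax-supplemented RPMI 1640.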
# Pf growth 96h: Primary qHTS for delayed death inhibitors of the malarial parasite plastid, 96 hour incubation | P. falciparum luciferase reporter growth, 96 h | Potency, µM (series often up to 28.7 µM), hits mostly inhibitors | 320,000 compounds, 6.9% hits | AID 504834, 2011
#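 Readout is luminescence from an integrated firefly luciferase in P. falciparum. Red cells, 2% hematocrit and 0.05% parasitemia final, were cultured with compound through two parasite generations (96 hours) at 37 C, 5% CO2.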
# AMA1 RON2 block: qHTS for Inhibitors of AMA1-RON; Towards Development of Antimalarial Drug Lead: Primary Screen. Potency, µM (highest dose often 58.2 µM), actives largely listed as inhibitors. AID 720542, 2013. 360,000 compounds, 0.2% hits. AlphaScreen AMA1-biotinylated RON2 peptide binding; further: nearly all actives have a fitted effect of over 45% in size
#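 AMA1 (3D7) with his tag at 25 nM final met compounds first, then biotinylated RON2 peptide at 25 nM; detection used donor plus acceptor beads, 10 µg/mL apiece, read by AlphaScreen after 30 min at room temperature.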
# Cycloheximide cs: Cycloheximide Counterscreen for Small Molecule Inhibitors of Shiga Toxin; AID 2314, 2010; 300,000 compounds, 12% hits; cell reporter, cycloheximide protein synthesis inhibition counterscreen; max response, %; in the data active means max response mostly above about 13%, no sharp cut-off; inactive means mostly below about 14%; further: read at 38.3 µM for the half of the compounds with a filed dose
# A number is an active result; . = inactive; ? = inconclusive; / = no result given; [ ] = dose if it differs, or a comment. Compounds with a hit are over-represented: about 21% of the library has one in this group of screens. Unless noted, the call rests on the fitted dose curve; in most records, active means well fitted curve in the direction sought with a large enough effect; inconclusive means small, poorly fitted or top-dose-only effect, or another doubt; inactive means no such curve, though single readings can be large; an effect the other way counts as inactive or inconclusive.
SMILES,HCV inh,Shiga inhibitor,Pf growth 48h,Pf growth 96h,AMA1 RON2 block,Cycloheximide cs
COc1cccc(/C=C/C(=O)NNC(=O)c2cc(C)oc2C)c1,.,/,.,.,.,/
CCCCNC(=O)Nc1nnc(-c2ccccc2)o1,.,.,/,?,.,29
COc1ccc(Cl)cc1NC(=O)CN(C)C(=O)c1ccc(-n2cncn2)cc1,.,/,/,/,.,/
CCCn1nc(C(=O)Nc2nc3ccccc3[nH]2)c2ccccc2c1=O,?,.,14.7µM,?,.,.
Cc1cnc(NC(=O)/C=C/c2ccc(Br)o2)s1,.,81,.,.,.,16
CCC(=Cc1ccccc1O)c1ccncc1,.,/,/,/,.,/
COc1ccc(/C=C/C(=O)c2ccc3ccccc3c2O)cc1CN1CCOCC1,.,.,.,12µM,.,.
C[C@H](CO)N1C[C@H](C)[C@@H](CN(C)S(=O)(=O)c2cn(C)cn2)Oc2ccc(NC(=O)C3CCCCC3)cc2C1=O,.,/,/,/,.,/
CCCCNc1nc2ccccc2n1CC(=O)N1CCc2ccccc2C1,.,.,12µM,3.7µM,?,.
Cc1nn(CC(=O)Nc2ccc(C(=O)N3CCCC3)cc2)c(=O)c2ccccc12,.,.,.,9.3µM,.,.
O=C(NCc1ccco1)C(c1ccncc1)N(C(=O)Cn1nnc2ccccc21)c1ccccc1F (stereo not given),.,.,.,.,.,.
Cc1cccc(N2CCN(C(=O)C3CCCCC3)CC2)c1C,.,.,/,?,.,.
CCC(=O)N1c2ccccc2[C@@H](N(C(C)=O)c2ccccc2)C[C@H]1C,.,.,?,/,.,.
CCc1ccc(-c2nn(Cc3ccccc3)cc2/C=C/C(=O)O)cc1,.,.,.,/,.,.
Nc1nc2nc[nH]c2c(=O)[nH]1,5µM,/,?,?,.,/
Cc1ccc(NC(=O)CSc2nnc(-c3ccc(S(=O)(=O)N4CCCC4)cc3)o2)cc1C,?,.,?,.,.,.
CN(C)/C=N/C(=S)Nc1ccccc1F,.,.,.,.,.,28
CC(=O)c1ccccc1C(=O)N1CCCC(C(=O)c2ccc(C(F)(F)F)cc2)C1 (stereo not given),.,70,.,.,.,54
CCN1CCN(S(=O)(=O)c2ccc(Cl)c(C(=O)N(C)C(c3ccccc3)c3ccccc3)c2)CC1,?,/,9.3µM,13µM,.,/
CC1CN(c2nc3c(c(=O)n(Cc4ccc(Cl)cc4)c(=O)n3C)n2C)CC(C)O1 (stereo not given),.,.,5.9µM,2.3µM,.,.
O=S1(=O)NC(=NCC(c2ccco2)N2CCCCC2)c2ccccc21 (stereo not given),.,.,?,13µM,.,.
COc1cc(C(O)c2nc(-c3cccc(C#N)c3)cs2)ccc1F (stereo not given),/,/,/,/,.,/
O=C1C(c2ccccc2)C(c2ccccc2)NC(c2ccccc2)C1c1ccccc1 (stereo not given),.,.,1.85µM,.,.,.
OC(c1ccc(F)cc1)c1nc(-c2cnc3ccccc3c2)cs1 (stereo not given),/,/,/,/,.,/
COc1ccc(NCc2ccc(OC)c(OC)c2)cc1,/,.,?,.,/,.
SMILES,HCV inh,Shiga inhibitor,Pf growth 48h,Pf growth 96h,AMA1 RON2 block,Cycloheximide cs
CCc1ccc(N2CC(C(=O)Nc3ccc(S(=O)(=O)NCC4CCCO4)cc3)CC2=O)cc1 (stereo not given),.,.,.,.,.,.
CCN(CC)C(=O)C1=C(C)NC(=S)NC1c1cn(-c2ccccc2)nc1-c1ccc(Cl)cc1 (stereo not given),.,.,4.1µM,?,.,.
Cc1ccc(F)c(S(=O)(=O)NC(=O)C2(C)CCN2C(=O)CCc2ccccc2)c1 (stereo not given),/,/,/,/,.,/
O=C(C[n+]1cccc(CNC(=O)c2ccc(OC(F)F)cc2)c1)Nc1ccc(F)cc1,.,.,8.3µM,0.74µM,.,.
Cc1ccc(NC(=O)c2ccc(-c3nn(C)c(=O)c4ccccc34)cc2)c(C)c1,?,.,/,6.6µM,.,.
O=c1oc2ccccc2n1CSc1nc2ccccc2s1,.,96,.,.,.,41
CCC(NC(=O)Nc1cc(C)on1)(C(F)(F)F)C(F)(F)F,.,.,.,.,.,.
CC(C)N=C(NC#N)SCc1ccc(Br)cc1,.,.,?,13µM,.,.
Cc1cccc(NC(=O)COc2coc(CN3CCN(c4ccccc4)CC3)cc2=O)c1C,?,/,9.3µM,?,.,/
O=C(COc1ccc(-c2nnc(N3CCCCC3)c3ccccc23)cc1)N1CCCCC1,.,.,12µM,8.3µM,.,.
CCc1ccc(-c2nn(Cc3ccccc3)cc2C=O)cc1,?,90.3,.,.,.,50.0
Cc1cc(C(=O)NCCc2ccc(S(=O)(=O)NC(=O)NN3CCCCCC3)cc2)no1,/,.,.,.,/,.
CCCCN(CC)S(=O)(=O)c1ccc2c(c1)CCCN2C(C)=O,.,.,?,13.1µM,.,.
O=C(N/N=C/c1c(O)n(C2CC2)c(=S)[nH]c1=O)c1ccccc1O,.,.,.,?,.,25
CCCn1c(-c2ccc(C(=O)OC)cc2)nc2c1c(=O)[nH]c(=O)n2Cc1ccccc1,.,.,.,.,.,.
O=C1C=C(c2ccc(F)nc2)C[C@@H](c2ccc3c(c2)OCO3)C1,.,/,.,?,.,/
COC(=O)c1ccc(Cn2cnc3c(cnn3-c3ccc(Cl)cc3)c2=O)o1,?,.,.,.,.,.
Cc1cccc(/C(N)=N/OC(=O)c2cccnc2)c1,.,103.4,.,.,.,33.2
COc1cc(-c2nnc(SCC(=O)NC3CCCC3)n2C)cc(OC)c1O,.,.,.,?,.,.
CCCCCCCCCCCCCCCC(=O)OC(C)C,/,/,.,.,/,/
CN(C(=S)NC(=O)C1CC1)c1ccc(O)cc1,?,/,.,.,.,/
COc1ccc(OC)c(NC(=O)c2ccc3c(c2)C(=O)N(CC2CCCO2)C3=O)c1 (stereo not given),.,.,.,.,.,.
COc1ccc(CN2C(=O)C(Cc3ccccc3)Nc3ncnc(N4CCN(c5ccccc5)CC4)c32)cc1 (stereo not given),3.2µM,/,2.6µM,6.6µM,.,/
Cc1cc(C(=O)CSc2nc3ccccc3c(=O)[nH]2)c(C)n1CC1CCCO1 (stereo not given),11µM,143,.,.,.,43
CCC(=O)N1CCC1(C)C(=O)Nc1ccc(Cl)c(Cl)c1 (stereo not given),/,/,/,/,.,/
C/C(=N\NC(=O)C1CCCN(S(=O)(=O)c2ccccc2)C1)c1ccccn1 (stereo not given),?,.,2.3µM,.,.,.
COc1ccc(C)cc1NC(=O)CN1C(=O)COc2ccc(S(=O)(=O)N3CCOCC3)cc21,.,.,.,.,.,.
COC(=O)CCNC(=O)c1ccc2nc(Cc3ccc(OC)c(OC)c3)oc2c1,.,29,.,?,.,24
